From PubChem BioAssay (NCATS) come the findings set out here.

Assay in all cases: qHTS profiling for inhibitors of Plasmodium falciparum proliferation (AID 504749); note: nearly all actives have a fitted effect of over 60% in size
What all share (conditions): P. falciparum in erythrocytes, SYBR Green DNA, 72 h; series mostly up to 28.7 µM
In general terms: Quantitative high-throughput screening tests each substance at several concentrations.

One assay concerns ATS189. In a few lines: (§1)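 Three-day growth assay of blood-stage parasites in erythrocytes (0.3% parasitemia, 2.5% hematocrit) at 37 C, 5% CO2, quantified by SYBR Green DNA staining after overnight detergent lysis.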
The subject of the next assay is ATS95. The procedure, abridged: as §1
Another assay deals with C2A. The procedure, abridged:
as §1

A further assay deals with CP185. In a few lines:
as §1

The subject of the next assay is CP191. In a few lines: as §1
The test system of the next assay is CP192. In a few lines:
as §1

Another assay concerns CP194. The procedure, abridged:
as §1

In another assay the test system is CP201. In a few lines:
as §1

The next assay deals with CP203. The procedure, abridged:
as §1

The test system of another assay is CP211. The procedure, abridged:
as §1

For a further assay, the system named is CP215. In a few lines: as §1
Another assay has as its system CP217. In a few lines:
as §1

In another assay the test system is CP237. The procedure, abridged: as §1
The subject of another assay is CP238. The procedure, abridged: as §1
Another assay concerns CP247. The procedure, abridged: as §1
In another assay the test system is CP250. The procedure, abridged:
as §1

For a further assay, the system named is CP252. In a few lines:
as §1

The subject of another assay is CP256. In a few lines:
as §1

A further assay concerns CP260. In a few lines:
as §1

The subject of another assay is CP262. The procedure, abridged:
as §1

Inconclusive results are not listed. Activity calls are given as the source filed them. Calls come from the whole dose curve; as a rule, active = well fitted inhibition curve with a large enough effect; inconclusive = small, poorly fitted or top-dose-only effect; inactive = flat fitted curve, though single readings scatter.
Potency is the fitted concentration of half-maximal effect.

`CC(C)Cc1ccc(C(C)C(=O)O)cc1` (centres undefined): the Potency entry in the assay with ATS189, in the assay with ATS95, with C2A, in the assay with CP185, in the assay on CP191 and in the assay on CP192 was “inactive” throughout. The Potency entry in the assay with CP194, in the assay on CP201, with CP203, in the assay on CP211, with CP215 and in the assay with CP217 was “inactive” in each case. Moreover, the Potency result with CP237, in the assay on CP238, with CP247, in the assay on CP250, with CP252 and in the assay on CP256 was “inactive” in each case. For the same compound, the Potency entry with CP260 and with CP262 was “inactive” each time.

In the case of `CCC1(c2ccccc2)C(=O)NCNC1=O`, the Potency entry with ATS189, in the assay on ATS95, in the assay with C2A, in the assay with CP185, with CP191 and in the assay on CP192 was “inactive” each time. Moreover, the Potency entry in the assay on CP194, with CP201, in the assay with CP203, in the assay with CP211, with CP215 and in the assay with CP217 was “inactive” in each case. The Potency entry in the assay with CP237, in the assay on CP238, with CP247, in the assay on CP250, in the assay with CP252 and in the assay with CP256 was “inactive” throughout.

For `CC(CCc1ccc(O)cc1)NCCc1ccc(O)c(O)c1` (centres undefined), the Potency result in the assay on ATS189, with ATS95, with C2A, with CP185, in the assay on CP191 and with CP192 was “inactive” throughout. Besides, the Potency result with CP194, in the assay on CP201, with CP203, with CP211, with CP215 and in the assay with CP217 was “inactive” throughout. In addition, the Potency entry in the assay with CP237, in the assay on CP238, in the assay on CP247, in the assay on CP250, in the assay with CP252 and with CP256 was “inactive” throughout. The Potency result in the assay with CP260 and with CP262 was “inactive” in each case.

Take `COc1ccccc1OCC(O)CN1CCN(CC(=O)Nc2c(C)cccc2C)CC1` (centres undefined): the Potency result in the assay with ATS189, in the assay with ATS95, in the assay on C2A, in the assay on CP185, with CP191 and in the assay with CP192 was “inactive” each time. Further, the Potency result in the assay with CP194, in the assay on CP201, in the assay with CP203, in the assay with CP211, in the assay on CP215 and in the assay with CP217 was “inactive” in each case. Also, the Potency entry with CP237, in the assay with CP238, in the assay on CP247, in the assay with CP250, in the assay on CP252 and with CP256 was “inactive” each time. In addition, the Potency result in the assay with CP260 and in the assay on CP262 was “inactive” throughout.

For `CN(C)CCC=C1c2ccccc2C=Cc2ccccc21`, the Potency result with ATS189, in the assay on C2A, in the assay with CP185, in the assay with CP192, with CP211 and in the assay with CP217 was “inactive” in each case. The Potency entry in the assay on CP237, in the assay on CP247, in the assay with CP250, with CP252, with CP260 and in the assay with CP262 was “inactive” in each case.

Turning to `CN(Cc1cnc2nc(N)nc(N)c2n1)c1ccc(C(=O)N[C@@H](CCC(=O)O)C(=O)O)cc1`, the Potency with C2A was 0.251 µM (active); in the assay on CP237 it was 0.1 µM (active); with CP250 it was 0.178 µM (active); in the assay on CP260 it was 0.158 µM (active). Besides, the Potency result in the assay on CP192, in the assay on CP194, in the assay on CP201, in the assay with CP203, in the assay with CP211 and with CP215 was “inactive” in each case. Besides, the Potency result with CP252 and in the assay with CP262 was “inactive” each time.

For `Cc1ccc(-c2cc(C(F)(F)F)nn2-c2ccc(S(N)(=O)=O)cc2)cc1`, the Potency entry in the assay with CP185 and in the assay on CP238 was “inactive” throughout. For the same compound, in the assay with CP215, the Potency is 13.5 µM (active).

For the compound `Clc1ccc2nsnc2c1NC1=NCCN1`, the Potency entry with ATS189, in the assay with ATS95, with C2A, with CP185, with CP191 and in the assay on CP192 was “inactive” throughout. The Potency result in the assay on CP194, in the assay on CP201, in the assay with CP211, in the assay on CP215, in the assay with CP217 and in the assay on CP237 was “inactive” each time. Besides, the Potency entry with CP238, with CP247, in the assay on CP250, with CP252, in the assay with CP256 and with CP260 was “inactive” in each case. Besides, the Potency entry in the assay with CP262 was “inactive”.

`Cc1ccc(C(=O)Nc2ccc(S(=O)(=O)O)c3cc(S(=O)(=O)O)cc(S(=O)(=O)O)c23)cc1NC(=O)c1cccc(NC(=O)Nc2cccc(C(=O)Nc3cc(C(=O)Nc4ccc(S(=O)(=O)O)c5cc(S(=O)(=O)O)cc(S(=O)(=O)O)c45)ccc3C)c2)c1`: the Potency result in the assay on ATS189, in the assay on C2A, in the assay on CP185, in the assay with CP191, in the assay on CP192 and with CP194 was “inactive” each time. The Potency result in the assay on CP201, in the assay with CP203, in the assay on CP211, in the assay with CP215, in the assay on CP217 and in the assay with CP237 was “inactive” each time. The Potency entry in the assay on CP238, in the assay with CP247, in the assay with CP250, with CP252, in the assay on CP256 and with CP260 was “inactive” in each case. The Potency entry in the assay on CP262 is “inactive”.

As for `CN1CCC(=C2c3ccccc3CC(=O)c3sccc32)CC1`, the results for the Potency in the assay with ATS95 and in the assay on CP203 were 11.2 µM (active) and 8.49 µM (active), respectively. The Potency entry in the assay with CP192, in the assay on CP250, in the assay with CP252 and with CP262 was “inactive” each time.

Consider `NC12CC3CC(CC(C3)C1)C2`, for which the Potency entry in the assay with ATS189, in the assay with ATS95, in the assay with C2A, with CP185, with CP191 and with CP192 was “inactive” throughout. Further, the Potency entry in the assay with CP194, in the assay with CP201, in the assay with CP203, in the assay with CP211, with CP215 and in the assay on CP217 was “inactive” each time. Moreover, the Potency entry in the assay with CP238, with CP247, in the assay with CP250, with CP252, in the assay on CP260 and in the assay on CP262 was “inactive” in each case.

Turning to `Clc1ccc(C(c2ccccc2Cl)C(Cl)Cl)cc1` (centres undefined), the Potency result in the assay on ATS189, in the assay with ATS95, in the assay with C2A, in the assay on CP185, with CP192 and with CP217 was “inactive” throughout. The Potency result with CP237, with CP238, in the assay with CP247, in the assay with CP250, with CP252 and in the assay with CP256 was “inactive” each time. Besides, in the assay with CP262, the Potency result was “inactive”.

Take `CN(CCOc1ccc(NS(C)(=O)=O)cc1)CCc1ccc(NS(C)(=O)=O)cc1`: the Potency entry in the assay with ATS189, with ATS95, in the assay on C2A, in the assay with CP185, with CP191 and in the assay on CP192 was “inactive” each time. For the same compound, the Potency entry in the assay with CP194, in the assay with CP201, in the assay on CP203, in the assay with CP211, in the assay on CP217 and in the assay on CP237 was “inactive” throughout. Besides, the Potency result in the assay on CP238, with CP247, in the assay on CP250, in the assay with CP252, in the assay on CP256 and in the assay with CP260 was “inactive” throughout. Besides, in the assay with CP262, the Potency result is “inactive”.
